Common to all, as to assay: log2 ratio of Biotin-Ahx-Ub-VS probe labelling (fragment/DMSO); higher = less target engagement (more negative = stronger competition), active = hit call of the paper (q ≤ 0.05, log2 ratio ≤ -1)
Common to all, as to details: compound concentration: 200 uM; treatment time: 3 h

Assay [1] deals with T1, USP42 (UniProt Q9H9J4).
T1 sequence (whole entry): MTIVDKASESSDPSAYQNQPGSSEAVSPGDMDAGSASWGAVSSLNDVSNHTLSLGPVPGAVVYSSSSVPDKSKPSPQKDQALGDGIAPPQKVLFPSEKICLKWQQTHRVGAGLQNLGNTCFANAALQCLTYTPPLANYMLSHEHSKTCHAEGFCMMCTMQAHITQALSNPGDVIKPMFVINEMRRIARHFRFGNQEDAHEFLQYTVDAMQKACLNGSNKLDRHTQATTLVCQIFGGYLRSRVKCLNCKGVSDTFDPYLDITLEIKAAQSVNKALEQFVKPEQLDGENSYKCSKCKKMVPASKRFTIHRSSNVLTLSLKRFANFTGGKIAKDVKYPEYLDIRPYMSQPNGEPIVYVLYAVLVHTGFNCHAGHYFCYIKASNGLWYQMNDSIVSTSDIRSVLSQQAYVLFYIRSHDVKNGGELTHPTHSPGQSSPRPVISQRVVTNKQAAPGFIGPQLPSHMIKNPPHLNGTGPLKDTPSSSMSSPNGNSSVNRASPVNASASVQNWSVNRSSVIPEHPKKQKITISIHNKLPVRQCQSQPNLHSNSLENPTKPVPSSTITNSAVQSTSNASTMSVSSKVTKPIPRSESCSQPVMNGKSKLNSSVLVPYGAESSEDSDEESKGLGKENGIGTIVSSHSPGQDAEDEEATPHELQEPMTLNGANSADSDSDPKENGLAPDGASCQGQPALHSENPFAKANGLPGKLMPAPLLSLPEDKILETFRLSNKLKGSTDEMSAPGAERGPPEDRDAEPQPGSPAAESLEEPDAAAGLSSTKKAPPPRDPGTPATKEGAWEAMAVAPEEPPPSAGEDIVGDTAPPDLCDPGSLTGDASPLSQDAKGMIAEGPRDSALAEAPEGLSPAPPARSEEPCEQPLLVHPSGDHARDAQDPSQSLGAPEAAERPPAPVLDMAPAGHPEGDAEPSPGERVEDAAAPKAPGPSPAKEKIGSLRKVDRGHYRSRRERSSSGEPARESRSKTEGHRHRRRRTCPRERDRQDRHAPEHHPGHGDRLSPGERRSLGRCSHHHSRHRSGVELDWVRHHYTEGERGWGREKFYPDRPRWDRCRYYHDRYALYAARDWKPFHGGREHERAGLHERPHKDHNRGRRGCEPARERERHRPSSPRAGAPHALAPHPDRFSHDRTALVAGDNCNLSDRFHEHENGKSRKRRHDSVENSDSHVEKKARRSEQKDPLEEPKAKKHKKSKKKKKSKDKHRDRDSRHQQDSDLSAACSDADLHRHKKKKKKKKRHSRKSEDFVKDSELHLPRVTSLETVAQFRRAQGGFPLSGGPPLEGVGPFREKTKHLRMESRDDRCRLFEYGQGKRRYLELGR
In a few lines: (§1)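 Each value is an average log2 ratio of fragment to vehicle, tested by unpaired t-test. The underlying Spectronaut label-free quantities were global-median-normalised, and only proteins with ≥2 unique peptides were included. Triplicate HEK293T lysate samples (495 µg) were exposed to fragment at 200 µM or vehicle for 3 h, then to Biotin-Ahx-Ub-VS at 0.5 µM final for 1 h, before NeutrAvidin enrichment of labelled DUBs, LysC and trypsin digestion, and diaPASEF LC-MS/MS.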

Assay [2] deals with USP46 (UniProt P62068). In a few lines:
as §1

For assay [3], the target named is T2, USP47 (UniProt Q96K76).
T2 sequence (whole entry): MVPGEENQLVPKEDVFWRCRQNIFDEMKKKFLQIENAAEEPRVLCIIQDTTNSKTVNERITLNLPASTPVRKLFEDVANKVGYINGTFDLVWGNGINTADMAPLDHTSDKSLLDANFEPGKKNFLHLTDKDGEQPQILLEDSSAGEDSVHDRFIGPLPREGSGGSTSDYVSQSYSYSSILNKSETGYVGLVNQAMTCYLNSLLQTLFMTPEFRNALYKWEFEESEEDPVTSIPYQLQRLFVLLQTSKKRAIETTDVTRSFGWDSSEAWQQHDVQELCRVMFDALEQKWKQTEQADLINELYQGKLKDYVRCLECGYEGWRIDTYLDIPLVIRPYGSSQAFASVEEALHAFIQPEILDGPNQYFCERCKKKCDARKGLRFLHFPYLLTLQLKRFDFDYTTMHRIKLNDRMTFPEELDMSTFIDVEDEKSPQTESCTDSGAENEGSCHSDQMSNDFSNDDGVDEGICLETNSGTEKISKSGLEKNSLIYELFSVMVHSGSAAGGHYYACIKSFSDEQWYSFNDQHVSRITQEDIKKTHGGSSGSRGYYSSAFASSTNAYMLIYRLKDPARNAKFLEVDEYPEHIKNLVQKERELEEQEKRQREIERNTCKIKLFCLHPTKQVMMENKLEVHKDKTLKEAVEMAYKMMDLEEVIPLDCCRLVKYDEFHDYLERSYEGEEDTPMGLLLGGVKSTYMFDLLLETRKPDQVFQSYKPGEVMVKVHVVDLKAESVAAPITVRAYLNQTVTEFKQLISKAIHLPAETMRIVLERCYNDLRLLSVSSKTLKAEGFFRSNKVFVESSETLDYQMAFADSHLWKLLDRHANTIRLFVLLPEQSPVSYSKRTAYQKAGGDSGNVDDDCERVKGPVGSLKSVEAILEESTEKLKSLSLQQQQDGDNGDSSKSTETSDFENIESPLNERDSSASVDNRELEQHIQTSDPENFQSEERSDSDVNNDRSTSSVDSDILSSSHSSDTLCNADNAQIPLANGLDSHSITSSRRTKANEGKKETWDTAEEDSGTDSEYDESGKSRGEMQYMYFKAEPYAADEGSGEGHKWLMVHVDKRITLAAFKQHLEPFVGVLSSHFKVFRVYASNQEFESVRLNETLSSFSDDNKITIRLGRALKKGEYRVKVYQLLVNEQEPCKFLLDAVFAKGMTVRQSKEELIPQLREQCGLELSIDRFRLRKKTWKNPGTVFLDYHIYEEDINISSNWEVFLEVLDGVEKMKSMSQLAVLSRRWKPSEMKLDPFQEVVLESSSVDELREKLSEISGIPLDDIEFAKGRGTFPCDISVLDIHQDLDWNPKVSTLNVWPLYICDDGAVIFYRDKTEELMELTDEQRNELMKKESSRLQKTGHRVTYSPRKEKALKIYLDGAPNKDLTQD
In a few lines:
as §1

Assay [4] deals with T3, USP48 (UniProt Q86UV5).
T3 sequence (whole entry): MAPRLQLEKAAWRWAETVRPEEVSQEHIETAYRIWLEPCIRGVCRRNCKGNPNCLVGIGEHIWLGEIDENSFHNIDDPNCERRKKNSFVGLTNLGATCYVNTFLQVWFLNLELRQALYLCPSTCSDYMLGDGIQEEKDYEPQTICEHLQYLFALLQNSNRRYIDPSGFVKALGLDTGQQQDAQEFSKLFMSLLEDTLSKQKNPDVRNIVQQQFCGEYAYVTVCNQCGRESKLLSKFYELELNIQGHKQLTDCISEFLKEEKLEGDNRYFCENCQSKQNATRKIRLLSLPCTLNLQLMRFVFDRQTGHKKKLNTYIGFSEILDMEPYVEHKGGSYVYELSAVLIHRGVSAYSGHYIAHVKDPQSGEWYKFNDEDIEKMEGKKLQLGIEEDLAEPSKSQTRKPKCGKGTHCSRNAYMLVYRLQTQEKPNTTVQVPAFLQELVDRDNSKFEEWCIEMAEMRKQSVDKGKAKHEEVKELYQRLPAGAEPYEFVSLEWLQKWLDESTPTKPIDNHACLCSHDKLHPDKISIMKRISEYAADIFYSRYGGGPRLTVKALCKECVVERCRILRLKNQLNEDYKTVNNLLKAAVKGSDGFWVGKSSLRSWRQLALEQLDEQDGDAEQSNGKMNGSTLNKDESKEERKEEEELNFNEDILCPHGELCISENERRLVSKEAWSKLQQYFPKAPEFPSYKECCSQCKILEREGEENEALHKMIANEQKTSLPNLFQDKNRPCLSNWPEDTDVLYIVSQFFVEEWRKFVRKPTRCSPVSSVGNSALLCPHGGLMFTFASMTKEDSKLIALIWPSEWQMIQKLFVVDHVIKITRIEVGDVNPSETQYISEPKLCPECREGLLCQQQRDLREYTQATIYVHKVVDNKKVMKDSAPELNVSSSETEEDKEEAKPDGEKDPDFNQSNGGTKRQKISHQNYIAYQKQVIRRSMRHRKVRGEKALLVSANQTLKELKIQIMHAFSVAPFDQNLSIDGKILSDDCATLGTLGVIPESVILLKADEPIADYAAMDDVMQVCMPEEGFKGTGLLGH
In a few lines:
as §1

Assay [5] addresses T4, USP5 (UniProt P45974).
T4 sequence (whole entry): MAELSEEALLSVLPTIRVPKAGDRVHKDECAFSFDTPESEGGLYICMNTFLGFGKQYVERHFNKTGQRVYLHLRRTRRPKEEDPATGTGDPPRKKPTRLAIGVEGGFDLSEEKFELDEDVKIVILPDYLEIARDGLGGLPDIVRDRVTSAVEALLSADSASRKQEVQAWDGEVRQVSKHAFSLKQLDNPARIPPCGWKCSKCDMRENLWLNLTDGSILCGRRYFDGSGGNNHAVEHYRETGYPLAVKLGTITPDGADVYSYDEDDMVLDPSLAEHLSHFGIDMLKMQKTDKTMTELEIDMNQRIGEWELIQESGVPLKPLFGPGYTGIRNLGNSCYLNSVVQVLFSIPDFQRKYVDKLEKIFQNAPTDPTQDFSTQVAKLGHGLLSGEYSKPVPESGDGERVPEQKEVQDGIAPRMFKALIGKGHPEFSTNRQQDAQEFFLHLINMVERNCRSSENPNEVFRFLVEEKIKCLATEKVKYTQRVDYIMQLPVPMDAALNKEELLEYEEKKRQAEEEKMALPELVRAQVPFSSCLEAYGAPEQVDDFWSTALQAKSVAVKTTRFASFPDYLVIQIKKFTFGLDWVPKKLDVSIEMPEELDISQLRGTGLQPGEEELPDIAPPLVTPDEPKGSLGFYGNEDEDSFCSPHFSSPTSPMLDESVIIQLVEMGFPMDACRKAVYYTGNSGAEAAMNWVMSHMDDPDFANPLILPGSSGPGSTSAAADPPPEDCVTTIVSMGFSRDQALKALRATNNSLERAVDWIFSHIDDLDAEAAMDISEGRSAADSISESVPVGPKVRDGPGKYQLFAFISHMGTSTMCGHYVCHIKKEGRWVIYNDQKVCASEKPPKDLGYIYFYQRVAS
In a few lines:
as §1

The target of assay [6] is USP54 (UniProt Q70EL1). In a few lines: as §1
USP54, sequence (Q70EL1 whole entry): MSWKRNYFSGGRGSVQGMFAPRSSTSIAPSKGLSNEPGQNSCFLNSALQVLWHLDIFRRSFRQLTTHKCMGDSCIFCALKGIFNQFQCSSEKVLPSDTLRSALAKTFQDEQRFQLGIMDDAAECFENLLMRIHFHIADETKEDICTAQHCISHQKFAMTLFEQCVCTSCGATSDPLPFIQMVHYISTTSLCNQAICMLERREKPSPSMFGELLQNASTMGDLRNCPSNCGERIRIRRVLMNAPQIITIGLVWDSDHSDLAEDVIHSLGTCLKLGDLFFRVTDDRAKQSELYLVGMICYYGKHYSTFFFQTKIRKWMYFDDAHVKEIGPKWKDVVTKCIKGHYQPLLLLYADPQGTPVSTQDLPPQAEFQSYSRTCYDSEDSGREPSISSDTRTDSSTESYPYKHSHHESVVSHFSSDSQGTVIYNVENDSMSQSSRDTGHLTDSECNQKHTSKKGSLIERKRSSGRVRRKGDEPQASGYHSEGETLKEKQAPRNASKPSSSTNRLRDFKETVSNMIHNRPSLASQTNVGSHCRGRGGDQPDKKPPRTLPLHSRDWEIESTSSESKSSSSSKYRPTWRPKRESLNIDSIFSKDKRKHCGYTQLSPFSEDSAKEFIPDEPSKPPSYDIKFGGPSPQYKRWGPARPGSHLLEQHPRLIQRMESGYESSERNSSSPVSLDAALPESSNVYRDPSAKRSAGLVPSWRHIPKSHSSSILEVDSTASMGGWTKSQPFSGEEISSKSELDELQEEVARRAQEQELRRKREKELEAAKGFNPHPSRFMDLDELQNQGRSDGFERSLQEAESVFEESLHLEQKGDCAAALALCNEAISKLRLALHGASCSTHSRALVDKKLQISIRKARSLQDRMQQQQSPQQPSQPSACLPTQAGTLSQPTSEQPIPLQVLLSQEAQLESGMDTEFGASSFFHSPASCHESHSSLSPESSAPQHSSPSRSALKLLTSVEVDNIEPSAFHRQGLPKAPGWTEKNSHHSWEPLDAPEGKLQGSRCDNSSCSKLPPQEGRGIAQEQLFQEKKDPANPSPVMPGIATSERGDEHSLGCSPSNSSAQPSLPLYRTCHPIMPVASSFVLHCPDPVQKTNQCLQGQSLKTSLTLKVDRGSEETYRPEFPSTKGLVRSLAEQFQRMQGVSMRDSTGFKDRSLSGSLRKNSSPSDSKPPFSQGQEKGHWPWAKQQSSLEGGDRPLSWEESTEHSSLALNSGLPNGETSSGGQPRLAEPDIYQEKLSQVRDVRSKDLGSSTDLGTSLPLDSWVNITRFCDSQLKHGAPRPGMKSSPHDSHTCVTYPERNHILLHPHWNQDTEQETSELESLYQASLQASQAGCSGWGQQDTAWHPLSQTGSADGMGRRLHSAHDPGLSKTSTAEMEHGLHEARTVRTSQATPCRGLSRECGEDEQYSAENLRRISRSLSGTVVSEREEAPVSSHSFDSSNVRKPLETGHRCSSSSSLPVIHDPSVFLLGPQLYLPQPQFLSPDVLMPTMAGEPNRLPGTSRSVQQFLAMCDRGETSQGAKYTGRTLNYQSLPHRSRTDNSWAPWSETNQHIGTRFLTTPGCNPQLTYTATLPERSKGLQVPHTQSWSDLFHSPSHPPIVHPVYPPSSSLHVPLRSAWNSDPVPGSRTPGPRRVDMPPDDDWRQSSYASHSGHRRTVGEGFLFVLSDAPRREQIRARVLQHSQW
For assay [7], the target named is USP7 (UniProt Q93009). In a few lines: as §1
Assay [8] addresses T5, USP8 (UniProt P40818).
T5 sequence (whole entry): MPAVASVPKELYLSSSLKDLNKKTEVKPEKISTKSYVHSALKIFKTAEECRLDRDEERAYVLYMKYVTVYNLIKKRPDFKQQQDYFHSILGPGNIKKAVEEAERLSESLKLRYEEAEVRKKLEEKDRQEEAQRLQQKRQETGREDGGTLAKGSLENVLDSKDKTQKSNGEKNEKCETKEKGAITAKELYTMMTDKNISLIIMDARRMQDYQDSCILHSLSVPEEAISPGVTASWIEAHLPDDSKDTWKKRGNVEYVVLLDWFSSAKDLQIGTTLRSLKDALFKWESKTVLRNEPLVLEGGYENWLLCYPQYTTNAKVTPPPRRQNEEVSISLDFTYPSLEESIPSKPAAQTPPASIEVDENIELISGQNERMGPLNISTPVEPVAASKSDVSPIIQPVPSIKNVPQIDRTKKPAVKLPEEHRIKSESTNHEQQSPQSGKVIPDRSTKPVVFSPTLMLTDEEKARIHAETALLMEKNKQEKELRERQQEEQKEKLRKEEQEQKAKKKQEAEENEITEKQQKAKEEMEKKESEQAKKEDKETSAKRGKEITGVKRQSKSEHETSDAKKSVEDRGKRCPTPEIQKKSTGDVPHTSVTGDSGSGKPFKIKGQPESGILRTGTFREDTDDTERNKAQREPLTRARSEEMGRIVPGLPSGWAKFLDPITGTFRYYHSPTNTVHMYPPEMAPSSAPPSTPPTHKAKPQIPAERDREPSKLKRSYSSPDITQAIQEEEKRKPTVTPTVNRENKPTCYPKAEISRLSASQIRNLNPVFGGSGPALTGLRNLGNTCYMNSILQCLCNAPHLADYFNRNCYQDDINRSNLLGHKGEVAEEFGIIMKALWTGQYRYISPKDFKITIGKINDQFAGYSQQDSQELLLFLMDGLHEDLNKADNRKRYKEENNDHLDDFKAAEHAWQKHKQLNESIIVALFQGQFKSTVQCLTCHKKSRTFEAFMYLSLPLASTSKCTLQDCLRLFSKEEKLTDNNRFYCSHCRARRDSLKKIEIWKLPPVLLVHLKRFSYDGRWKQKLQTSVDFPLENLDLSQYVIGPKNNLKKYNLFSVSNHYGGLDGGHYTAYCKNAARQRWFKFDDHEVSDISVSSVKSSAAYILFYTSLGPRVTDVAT
In a few lines:
as §1

The target in assay [9] is USP9X (UniProt Q93008). In a few lines: as §1
USP9X, sequence (Q93008 whole entry): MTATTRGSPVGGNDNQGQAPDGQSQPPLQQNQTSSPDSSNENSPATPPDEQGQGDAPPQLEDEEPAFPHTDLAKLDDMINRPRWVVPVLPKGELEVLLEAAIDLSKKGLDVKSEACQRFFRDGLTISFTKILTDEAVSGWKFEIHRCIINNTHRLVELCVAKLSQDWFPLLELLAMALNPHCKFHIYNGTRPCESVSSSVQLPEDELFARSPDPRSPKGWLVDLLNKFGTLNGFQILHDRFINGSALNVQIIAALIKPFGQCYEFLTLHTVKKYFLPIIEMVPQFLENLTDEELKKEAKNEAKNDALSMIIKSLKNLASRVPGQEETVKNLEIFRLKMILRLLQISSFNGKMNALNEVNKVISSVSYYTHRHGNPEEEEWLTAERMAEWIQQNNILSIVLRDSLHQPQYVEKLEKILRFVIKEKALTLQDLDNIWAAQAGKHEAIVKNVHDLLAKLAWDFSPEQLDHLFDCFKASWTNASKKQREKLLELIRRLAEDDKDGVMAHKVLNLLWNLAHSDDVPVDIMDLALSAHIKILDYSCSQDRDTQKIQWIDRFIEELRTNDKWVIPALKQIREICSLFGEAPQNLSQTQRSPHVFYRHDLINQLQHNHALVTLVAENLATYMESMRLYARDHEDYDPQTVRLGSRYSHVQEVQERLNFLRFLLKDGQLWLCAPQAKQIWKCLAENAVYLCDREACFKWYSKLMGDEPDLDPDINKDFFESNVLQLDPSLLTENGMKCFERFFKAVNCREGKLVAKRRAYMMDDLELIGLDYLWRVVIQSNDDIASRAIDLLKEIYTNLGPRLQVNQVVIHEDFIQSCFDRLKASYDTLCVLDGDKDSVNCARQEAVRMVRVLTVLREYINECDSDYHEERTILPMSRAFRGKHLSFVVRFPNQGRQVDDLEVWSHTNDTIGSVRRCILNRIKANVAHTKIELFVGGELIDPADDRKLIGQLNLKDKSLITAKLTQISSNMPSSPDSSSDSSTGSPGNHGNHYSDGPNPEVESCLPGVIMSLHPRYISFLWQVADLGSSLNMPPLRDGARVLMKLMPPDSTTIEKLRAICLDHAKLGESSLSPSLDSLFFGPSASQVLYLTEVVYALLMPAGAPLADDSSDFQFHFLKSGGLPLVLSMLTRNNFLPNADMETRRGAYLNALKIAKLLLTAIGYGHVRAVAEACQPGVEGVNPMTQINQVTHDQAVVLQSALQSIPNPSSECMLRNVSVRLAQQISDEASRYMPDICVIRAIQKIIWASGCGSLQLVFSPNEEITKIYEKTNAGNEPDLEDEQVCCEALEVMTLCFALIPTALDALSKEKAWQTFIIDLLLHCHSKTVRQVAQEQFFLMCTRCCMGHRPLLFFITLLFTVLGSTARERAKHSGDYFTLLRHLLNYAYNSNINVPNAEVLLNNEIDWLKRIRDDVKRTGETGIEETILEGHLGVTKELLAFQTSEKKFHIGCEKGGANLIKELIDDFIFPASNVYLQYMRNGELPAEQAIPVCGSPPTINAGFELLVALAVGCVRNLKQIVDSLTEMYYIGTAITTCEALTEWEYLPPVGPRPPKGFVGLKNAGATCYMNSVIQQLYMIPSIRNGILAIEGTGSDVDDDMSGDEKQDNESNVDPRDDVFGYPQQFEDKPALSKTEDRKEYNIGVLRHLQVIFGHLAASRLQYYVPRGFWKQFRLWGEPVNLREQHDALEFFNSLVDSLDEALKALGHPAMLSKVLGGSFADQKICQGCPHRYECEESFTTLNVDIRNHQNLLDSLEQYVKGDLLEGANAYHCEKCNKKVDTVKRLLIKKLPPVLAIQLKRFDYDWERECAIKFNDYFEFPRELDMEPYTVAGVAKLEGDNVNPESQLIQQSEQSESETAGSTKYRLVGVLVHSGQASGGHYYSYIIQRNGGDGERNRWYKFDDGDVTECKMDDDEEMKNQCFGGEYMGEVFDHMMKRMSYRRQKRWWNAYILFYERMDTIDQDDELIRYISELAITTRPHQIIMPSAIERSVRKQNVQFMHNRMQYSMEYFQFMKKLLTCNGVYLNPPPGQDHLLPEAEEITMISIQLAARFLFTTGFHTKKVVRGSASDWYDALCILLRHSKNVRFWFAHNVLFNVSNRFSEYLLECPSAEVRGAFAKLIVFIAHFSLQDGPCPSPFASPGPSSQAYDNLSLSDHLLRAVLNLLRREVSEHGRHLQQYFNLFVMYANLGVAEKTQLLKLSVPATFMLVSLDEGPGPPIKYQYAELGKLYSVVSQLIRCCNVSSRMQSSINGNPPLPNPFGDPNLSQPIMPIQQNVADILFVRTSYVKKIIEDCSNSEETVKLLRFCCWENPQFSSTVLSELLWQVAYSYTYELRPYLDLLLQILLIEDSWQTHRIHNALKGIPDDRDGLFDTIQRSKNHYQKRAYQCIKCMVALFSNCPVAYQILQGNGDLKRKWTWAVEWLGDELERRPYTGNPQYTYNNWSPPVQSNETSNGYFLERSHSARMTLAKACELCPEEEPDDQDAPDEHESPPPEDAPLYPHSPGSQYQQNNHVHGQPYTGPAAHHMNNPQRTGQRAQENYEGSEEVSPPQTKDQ
Assay [10] concerns the target UniProt O00487. In a few lines: as §1

From the supplement of paper PMC11732987, “Enantioselective OTUD7B fragment discovery through chemoproteomics screening and high-throughput optimisation” (Communications Chemistry, 2025) come the findings set out here.

A number with no mark means an inactive call.

UniProt O00487, sequence (O00487 whole entry): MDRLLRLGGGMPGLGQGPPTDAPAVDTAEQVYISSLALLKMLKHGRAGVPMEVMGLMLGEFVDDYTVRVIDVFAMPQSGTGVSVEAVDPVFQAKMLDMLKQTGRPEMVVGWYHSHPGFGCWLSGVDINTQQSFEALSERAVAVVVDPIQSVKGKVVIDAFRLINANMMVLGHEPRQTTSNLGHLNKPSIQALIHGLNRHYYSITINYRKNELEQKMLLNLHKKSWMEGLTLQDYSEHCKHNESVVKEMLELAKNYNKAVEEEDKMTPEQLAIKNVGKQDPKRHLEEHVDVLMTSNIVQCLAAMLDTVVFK
USP46, sequence (P62068 whole entry): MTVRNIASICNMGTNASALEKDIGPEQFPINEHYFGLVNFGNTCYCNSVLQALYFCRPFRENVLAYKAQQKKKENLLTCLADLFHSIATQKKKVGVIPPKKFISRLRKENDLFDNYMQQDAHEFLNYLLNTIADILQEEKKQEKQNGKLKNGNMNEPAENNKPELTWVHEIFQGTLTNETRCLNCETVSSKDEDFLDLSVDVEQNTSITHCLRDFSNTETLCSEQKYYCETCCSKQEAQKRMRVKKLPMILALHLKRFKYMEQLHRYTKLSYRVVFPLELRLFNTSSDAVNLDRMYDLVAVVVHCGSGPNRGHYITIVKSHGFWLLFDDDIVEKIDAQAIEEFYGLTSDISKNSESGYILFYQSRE

Regarding `CS(=O)(=O)N1CCCN(C(=O)CCl)CC1`, the “log2 ratio of Biotin-Ahx-Ub-VS probe labelling” value (“log2 ratio” below) is -0.107 in [1]; 0.169 in assay [2]; -0.733 in assay [3]; -0.507 in assay [4]; -0.0151 in assay [5]; 0.239 in assay [6]. Also, the “log2 ratio” value in assay [7] was -0.301; in [8], -0.323; in [9] it was -0.177; in assay [10] it was 0.0126.
For the molecule `Cl.O=C(CCl)NCc1cc2c(nc1O)CCCC2`, the “log2 ratio” value in assay [1] is -0.448; in assay [2], 0.127; in assay [3], -1.45 (active); in assay [4], -0.169; in [5], 0.0226; in [6], 0.773. Besides, the “log2 ratio” value was -0.155 in [7], -0.3 in assay [8], -0.309 in assay [9] and -0.0291 in assay [10].
